Experimental data taken from the supplement of paper PMC8728848.
The entries come from a sample that favours the strongest signals as a whole.

Legend:
Assay in all cases: glycan array binding signal (z-score within array); higher = stronger binding
Settings in all cases: glycan notation: IUPAC condensed, linker removed
Fuc(a1-2)Gal(b1-3)GalNAc = biological target: Fuc(a1-2)Gal(b1-3)GalNAc
How it was run: (§1)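 Glycan array binding is given as a within-array Z-score, which can be read as non-binding when negative. The arrays, 3228 of them, came from the Consortium for Functional Glycomics database and were retained only where the protein sequence was available. Z-scores were averaged across arrays of the same protein sequence at different concentrations or buffers and across linkers.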

[1] = biological target: Fuc(a1-2)Gal(b1-3)GlcNAc(b1-3)[Neu5Ac(a2-6)Gal(b1-4)GlcNAc(b1-6)]Gal(b1-4)Glc
How it was run: as §1

[2] = biological target: Fuc(a1-2)Gal(b1-3)GlcNAc6S
How it was run: as §1

[3] = biological target: Fuc(a1-2)Gal(b1-3)[Fuc(a1-4)]GlcNAc(b1-2)Man(a1-3)[Fuc(a1-2)Gal(b1-3)[Fuc(a1-4)]GlcNAc(b1-2)Man(a1-6)]Man(b1-4)GlcNAc(b1-4)[Fuc(a1-6)]GlcNAc(b1-4)[Fuc(a1-6)]GlcNAc
How it was run: as §1

[4] = biological target: Fuc(a1-2)Gal(b1-3)[Fuc(a1-4)]GlcNAc(b1-3)[Gal(b1-4)GlcNAc(b1-6)]Gal(b1-4)Glc
How it was run: as §1

[5] = biological target: Fuc(a1-2)[Gal(a1-3)]Gal(b1-3)GlcNAc(b1-2)Man(a1-3)[Fuc(a1-2)[Gal(a1-3)]Gal(b1-3)GlcNAc(b1-2)Man(a1-6)]Man(b1-4)GlcNAc(b1-4)GlcNAc
How it was run: as §1

[6] = biological target: Fuc(a1-2)[Gal(a1-3)]Gal(b1-3)GlcNAc(b1-2)Man(a1-3)[Fuc(a1-2)[Gal(a1-3)]Gal(b1-3)GlcNAc(b1-2)Man(a1-6)]Man(b1-4)GlcNAc(b1-4)[Fuc(a1-6)]GlcNAc
How it was run: as §1

[7] = biological target: Fuc(a1-2)[Gal(a1-3)]Gal(b1-3)GlcNAc(b1-3)GalNAc
How it was run: as §1

[8] = biological target: Fuc(a1-2)[Gal(a1-3)]Gal(b1-4)GlcNAc(b1-2)Man(a1-3)[Fuc(a1-2)[Gal(a1-3)]Gal(b1-4)GlcNAc(b1-2)Man(a1-6)]Man(b1-4)GlcNAc(b1-4)[Fuc(a1-6)]GlcNAc
How it was run: as §1

[9] = biological target: Fuc(a1-2)[GalNAc(a1-3)]Gal
How it was run: as §1

[10] = biological target: Fuc(a1-2)[GalNAc(a1-3)]Gal(b1-3)GlcNAc(b1-3)GalNAc
How it was run: as §1

[11] = biological target: Fuc(a1-2)[GalNAc(a1-4)]Gal(b1-4)GlcNAc
How it was run: as §1

[12] = biological target: Fuc(a1-3)[Gal(b1-4)]Glc6S
How it was run: as §1

Gal(a1-3)Gal(b1-4)GlcNAc = biological target: Gal(a1-3)Gal(b1-4)GlcNAc
How it was run: as §1

Gal(b1-3)GalNAc(b1-3)Gal = biological target: Gal(b1-3)GalNAc(b1-3)Gal
How it was run: as §1

[13] = biological target: Gal(b1-3)[Fuc(a1-4)]GlcNAc(b1-2)Man(a1-3)[Gal(b1-3)[Fuc(a1-4)]GlcNAc(b1-2)Man(a1-6)]Man(b1-4)GlcNAc(b1-4)[Fuc(a1-6)]GlcNAc
How it was run: as §1

[14] = biological target: Gal(b1-4)GlcNAc(b1-3)Gal(b1-4)GlcNAc(b1-3)Gal(b1-4)GlcNAc(b1-2)Man(a1-3)[Gal(b1-4)GlcNAc(b1-3)Gal(b1-4)GlcNAc(b1-3)Gal(b1-4)GlcNAc(b1-2)Man(a1-6)]Man(b1-4)GlcNAc(b1-4)GlcNAc
How it was run: as §1

[15] = biological target: Gal(b1-4)GlcNAc(b1-3)Gal(b1-4)GlcNAc(b1-3)Gal(b1-4)GlcNAc(b1-2)[Gal(b1-4)GlcNAc(b1-3)Gal(b1-4)GlcNAc(b1-3)Gal(b1-4)GlcNAc(b1-6)]Man(a1-6)[Gal(b1-4)GlcNAc(b1-3)Gal(b1-4)GlcNAc(b1-3)Gal(b1-4)GlcNAc(b1-2)Man(a1-3)]Man(b1-4)GlcNAc(b1-4)[Fuc(a1-6)]GlcNAc
How it was run: as §1

[16] = biological target: Gal(b1-4)GlcNAc(b1-3)Gal(b1-4)GlcNAc(b1-3)Gal(b1-4)GlcNAc(b1-3)Gal(b1-4)GlcNAc(b1-2)Man(a1-3)[Gal(b1-4)GlcNAc(b1-3)Gal(b1-4)GlcNAc(b1-3)Gal(b1-4)GlcNAc(b1-3)Gal(b1-4)GlcNAc(b1-2)Man(a1-6)]Man(b1-4)GlcNAc(b1-4)GlcNAc
How it was run: as §1

[17] = biological target: Gal(b1-4)GlcNAc(b1-3)Gal(b1-4)GlcNAc(b1-3)Gal(b1-4)GlcNAc(b1-3)Gal(b1-4)GlcNAc(b1-2)[Gal(b1-4)GlcNAc(b1-3)Gal(b1-4)GlcNAc(b1-3)Gal(b1-4)GlcNAc(b1-3)Gal(b1-4)GlcNAc(b1-6)]Man(a1-6)[Gal(b1-4)GlcNAc(b1-3)Gal(b1-4)GlcNAc(b1-3)Gal(b1-4)GlcNAc(b1-3)Gal(b1-4)GlcNAc(b1-2)Man(a1-3)]Man(b1-4)GlcNAc(b1-4)[Fuc(a1-6)]GlcNAc
How it was run: as §1

[18] = biological target: Gal(b1-4)GlcNAc(b1-3)Gal(b1-4)GlcNAc(b1-6)[Gal(b1-3)]GalNAc
How it was run: as §1

[19] = biological target: Gal(b1-4)GlcNAc(b1-3)Gal(b1-4)[Fuc(a1-3)]GlcNAc(b1-3)Gal(b1-4)[Fuc(a1-3)]GlcNAc
How it was run: as §1

[20] = biological target: Gal(b1-4)GlcNAc(b1-6)GalNAc
How it was run: as §1

[21] = biological target: Gal3S(b1-4)[Fuc(a1-3)]Glc6S
How it was run: as §1

Gal6S(b1-4)GlcNAc = biological target: Gal6S(b1-4)GlcNAc
How it was run: as §1

[22] = biological target: GalNAc(b1-3)Gal(a1-4)Gal(b1-4)GlcNAc(b1-3)Gal(b1-4)Glc
How it was run: as §1

[23] = biological target: GlcNAc(a1-4)Gal(b1-4)GalNAc
How it was run: as §1

[24] = biological target: GlcNAc(a1-6)Gal(b1-4)GlcNAc
How it was run: as §1

[25] = biological target: GlcNAc(b1-2)Man(a1-3)[GlcNAc(b1-2)Man(a1-6)]Man(b1-4)GlcNAc(b1-4)[Fuc(a1-6)]GlcNAc
How it was run: as §1

[26] = biological target: GlcNAc(b1-3)Gal(b1-4)GlcNAc(b1-3)Gal(b1-4)GlcNAc(b1-3)Gal(b1-4)GlcNAc(b1-3)Gal(b1-4)GlcNAc(b1-2)Man(a1-3)[GlcNAc(b1-3)Gal(b1-4)GlcNAc(b1-3)Gal(b1-4)GlcNAc(b1-3)Gal(b1-4)GlcNAc(b1-3)Gal(b1-4)GlcNAc(b1-2)Man(a1-6)]Man(b1-4)GlcNAc(b1-4)[Fuc(a1-6)]GlcNAc
How it was run: as §1

B1: EUL D1A (Oryza sativa) (protein)
chain: MFGFGHHHNQAPAAPSDPNQIFKIFCRANENYCLTVRDSAVVLAPVNPKDEHQHWFKDMRFSTKVKDGEGMPAFALVNKATGLAVKHSLGQSHPVKLVPFNPEYEDASVLWTESKDVGKGFRCIRMVNNTRLNLDAFHGDKDHGGVRDGTTVVLWEWCKGDNQSWKILPWGPEAHSSSPGAATACTIGGVPVHTVRVFSAAGEDYCLTVRNGTACLAPKNPRDDYQHWIKDMRHSNKIRDEEGYPAFALVNKVTGEAIKHSTGQGHPVKLVPYNPEYQDESVLWTESKDVGKGFRCIRMVNNIYLNFDAFHGDKDHGGIHDGTEIVLWKWCEGDNQRWKILPWILEQKLISEEDLNSAVDHHHHHH
Question: How did the “glycan array binding signal (z-score)” value (Fuc(a1-2)Gal(b1-3)GalNAc) turn out when B1 was run?
Answer: -0.934

Question: And the “glycan array binding signal (z-score)” value [1]?
Answer: -0.444

Question: And the “glycan array binding signal (z-score)” value [2]?
Answer: 0.203

Question: And the “glycan array binding signal (z-score)” value [3]?
Answer: 2.92

Question: And the “glycan array binding signal (z-score)” value [4]?
Answer: 1.23

Question: And the “glycan array binding signal (z-score)” value [5]?
Answer: 0.066

Question: What about the “glycan array binding signal (z-score)” value [6] of the same binder?
Answer: -1.06

Question: What about the “glycan array binding signal (z-score)” value [7] of the same binder?
Answer: -0.79

Question: And the “glycan array binding signal (z-score)” value [8]?
Answer: 0.315

Question: And the “glycan array binding signal (z-score)” value [9]?
Answer: -0.299

Question: What about the “glycan array binding signal (z-score)” value [10] of the same binder?
Answer: 0.318

Question: And the “glycan array binding signal (z-score)” value [11]?
Answer: -0.759

Question: And the “glycan array binding signal (z-score)” value [12]?
Answer: 1.6

Question: And the “glycan array binding signal (z-score)” value (Gal(a1-3)Gal(b1-4)GlcNAc)?
Answer: -0.8

Question: And the “glycan array binding signal (z-score)” value (Gal(b1-3)GalNAc(b1-3)Gal)?
Answer: -0.437

Question: And the “glycan array binding signal (z-score)” value [13]?
Answer: 0.658

Question: And the “glycan array binding signal (z-score)” value [14]?
Answer: 2.18

Question: What about the “glycan array binding signal (z-score)” value [15] of the same binder?
Answer: 2.54

Question: What about the “glycan array binding signal (z-score)” value [16] of the same binder?
Answer: 2.32

Question: And the “glycan array binding signal (z-score)” value [17]?
Answer: 2.71

Question: What about the “glycan array binding signal (z-score)” value [18] of the same binder?
Answer: 2.71

Question: And the “glycan array binding signal (z-score)” value [19]?
Answer: -0.649

Question: What about the “glycan array binding signal (z-score)” value [20] of the same binder?
Answer: 0.031

Question: And the “glycan array binding signal (z-score)” value [21]?
Answer: 2.51

Question: What about the “glycan array binding signal (z-score)” value (Gal6S(b1-4)GlcNAc) of the same binder?
Answer: -0.407

Question: What about the “glycan array binding signal (z-score)” value [22] of the same binder?
Answer: -0.333

Question: What about the “glycan array binding signal (z-score)” value [23] of the same binder?
Answer: -0.573

Question: And the “glycan array binding signal (z-score)” value [24]?
Answer: 2.67

Question: And the “glycan array binding signal (z-score)” value [25]?
Answer: 2.33

Question: What about the “glycan array binding signal (z-score)” value [26] of the same binder?
Answer: 1.58
